We go through seven molecules from PubChem BioAssay.

This assay is described as follows: yeast AGP1-GFP fluorescence change, single-dose – cell-based, flow cytometry, S. cerevisiae, cherry picks, confirmation (AID 2273).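 Note: median GFP channel fluorescence over the whole cell population gate.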 The note with it: S. cerevisiae AGP1-GFP strain, 3 h, at 10 µM.

A number with no mark means an inactive call.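 Rule for the calls: active = GFP response above 150% of the DMSO level; inconclusive = fewer than 70 events counted for a yeast strain; inactive = the rest.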

In the case of `C[C@]12CCC(=O)C=C1CC[C@@H]1[C@@H]2C(=O)C[C@@]2(C)[C@H]1CC[C@]2(O)C(=O)CO`, the GFP response, % of DMSO is 104%. The value for `CC(=O)[C@@]1(O)CC[C@H]2[C@@H]3CCC4=CC(=O)CC[C@]4(C)[C@H]3CC[C@@]21C` was 96.5%. In the case of `O=c1[nH]c(=O)n([C@H]2C[C@H](O)[C@@H](CO)O2)cc1F` it was 102%. The value for `Nc1nc2c(ncn2COCCO)c(=O)[nH]1` was 102%; that for `O=C(/C=C/c1ccnc2ccccc12)c1cccs1` was 112%; that for `O=C(Nc1c(-c2ccccc2)nc2ccccn12)c1ccco1` was 98.9%. Regarding `O=C1C(Cl)=C(Nc2ccccc2O)C(=O)N1CCc1ccccc1`, the GFP response, % of DMSO was 104%.
